Reference: the supplement of paper PMC10037445
The full ranking holds about 2,900 compounds; the median of “NF-kB SEAP reporter activity, fold change vs agonist alone” is about 0.99, and the highest 2% start at about 2.6. The entries come from a sample that favours the highest values as a whole.

Tests used:
RAW-Dual [1] = experiment: NF-kB SEAP reporter activity, fold change vs agonist alone; cytotoxicity flag (confluency mask): not cytotoxic; higher = enhanced NF-kB activity
Summary of the method: (§1)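 Supernatant from RAW-Dual macrophages was read after 20 hours for IRF by QuantiLuc luminescence and for NF-κB by QuantiBlue absorbance at 620 nm. The cells (50,000 cells/well in DMEM, 384-well plates, 37 °C, 5% CO2) had received 50 nL of library stock by pin tool and, 1 h later, a PRR agonist. Reporter activity is expressed relative to agonist-alone wells as fold change, and wells were flagged cytotoxic if IncuCyte confluency was under 70% of agonist controls in both mask sets.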

RAW-Dual [2] = experiment: NF-kB SEAP reporter activity, fold change vs agonist alone; higher = enhanced NF-kB activity; details: library stock concentration (final ~1000-fold dilution): 10 mM
Summary of the method: as §1

RAW-Dual [3] = experiment: NF-kB SEAP reporter activity, fold change vs agonist alone; cytotoxicity flag (confluency mask): cytotoxic (confluency <70% of control); higher = enhanced NF-kB activity
Summary of the method: as §1

[4] = agonist: ODN 1826 (TLR9) 0.5 ug/mL
[5] = agonist: Pam2CSK4 (TLR2/6) 0.1 ug/mL
[6] = agonist: Pam3CSK4 (TLR2/1) 0.1 ug/mL
[7] = cytotoxicity flag (confluency mask): not cytotoxic, agonist: Imiquimod (TLR7) […]
[8] = cytotoxicity flag (confluency mask): not cytotoxic, agonist: MPLA (TLR4) […]

## O=C(O)CCCN1CCC(OC(c2ccc(Cl)cc2)c2ccccn2)CC1 (stereo unspecified) (library stock concentration (final ~1000-fold dilution): 10 mM)
RAW-Dual [1]; agonist: LPS (TLR4) 0.1 ug/mL
  NF-kB SEAP reporter activity: 0.969
RAW-Dual [1]; [4]
  NF-kB SEAP reporter activity: 0.924
RAW-Dual [1]; [5]
  NF-kB SEAP reporter activity: 1.07
RAW-Dual [1]; [6]
  NF-kB SEAP reporter activity: 0.895

## O=C(O)CCCN1CCC(OC(c2ccc(Cl)cc2)c2ccccn2)CC1 (stereo unspecified)
RAW-Dual [2]; [7]
  NF-kB SEAP reporter activity: 0.895
RAW-Dual [2]; [8]
  NF-kB SEAP reporter activity: 1.07

## CN1CCN(C2CCN(C(=O)Nc3cc(Oc4ccc(NC(=O)C5(C(=O)Nc6ccc(F)cc6)CC5)c(F)c4)ccn3)CC2)CC1 (library stock concentration (final ~1000-fold dilution): 10 mM)
RAW-Dual [3]; agonist: LPS (TLR4) 0.1 ug/mL
  NF-kB SEAP reporter activity: 1.43
RAW-Dual [3]; [4]
  NF-kB SEAP reporter activity: 0.896
RAW-Dual [3]; [5]
  NF-kB SEAP reporter activity: 0.607
RAW-Dual [3]; [6]
  NF-kB SEAP reporter activity: 0.664

## COc1cc2c(Oc3ccc(NC(=O)C4(C(=O)Nc5ccc(F)cc5)CC4)cc3F)ccnc2cc1OCCCN1CCOCC1 (library stock concentration (final ~1000-fold dilution): 10 mM)
RAW-Dual [1]; agonist: LPS (TLR4) 0.1 ug/mL
  NF-kB SEAP reporter activity: 0.266
RAW-Dual [1]; [4]
  NF-kB SEAP reporter activity: 0.184
RAW-Dual [1]; [5]
  NF-kB SEAP reporter activity: 0.0818
RAW-Dual [1]; [6]
  NF-kB SEAP reporter activity: 0.137

## COc1cc2nccc(Oc3ccc(NC(=O)C4(C(=O)Nc5ccc(F)cc5)CC4)cc3)c2cc1OC
RAW-Dual [2]; [7]
  NF-kB SEAP reporter activity: 0.555
RAW-Dual [2]; [8]
  NF-kB SEAP reporter activity: 0.59

## CN1CCN(C2CCN(C(=O)Nc3cc(Oc4ccc(NC(=O)C5(C(=O)Nc6ccc(F)cc6)CC5)c(F)c4)ccn3)CC2)CC1
RAW-Dual [2]; cytotoxicity flag (confluency mask): cytotoxic (confluency <70% of control), agonist: Imiquimod (TLR7) […]
  NF-kB SEAP reporter activity: 2.76
RAW-Dual [2]; cytotoxicity flag (confluency mask): cytotoxic (confluency <70% of control), agonist: MPLA (TLR4) […]
  NF-kB SEAP reporter activity: 2.32

## COc1cc2c(Oc3ccc(NC(=O)C4(C(=O)Nc5ccc(F)cc5)CC4)cc3F)ccnc2cc1OCCCN1CCOCC1
RAW-Dual [2]; [7]
  NF-kB SEAP reporter activity: 0.252
RAW-Dual [2]; [8]
  NF-kB SEAP reporter activity: 0.252

## COc1cc2nccc(Oc3ccc(NC(=O)C4(C(=O)Nc5ccc(F)cc5)CC4)cc3)c2cc1OC (library stock concentration (final ~1000-fold dilution): 10 mM)
RAW-Dual [1]; agonist: LPS (TLR4) 0.1 ug/mL
  NF-kB SEAP reporter activity: 0.511
RAW-Dual [1]; [4]
  NF-kB SEAP reporter activity: 0.42
RAW-Dual [1]; [5]
  NF-kB SEAP reporter activity: 0.302
RAW-Dual [1]; [6]
  NF-kB SEAP reporter activity: 0.275

## CC(Nc1nc(NC(C)C(F)(F)F)nc(-c2cccc(Cl)n2)n1)C(F)(F)F (stereo unspecified)
RAW-Dual [2]; [7]
  NF-kB SEAP reporter activity: 1.04
RAW-Dual [2]; [8]
  NF-kB SEAP reporter activity: 1.11

## CC(Nc1nc(NC(C)C(F)(F)F)nc(-c2cccc(Cl)n2)n1)C(F)(F)F (stereo unspecified) (library stock concentration (final ~1000-fold dilution): 10 mM)
RAW-Dual [1]; agonist: LPS (TLR4) 0.1 ug/mL
  NF-kB SEAP reporter activity: 1.26
RAW-Dual [1]; [4]
  NF-kB SEAP reporter activity: 1.18
RAW-Dual [1]; [5]
  NF-kB SEAP reporter activity: 0.998
RAW-Dual [1]; [6]
  NF-kB SEAP reporter activity: 1.09

## CC1CNc2c(cccc2S(=O)(=O)NC(CCCNC(=N)N)C(=O)N2CCC(C)CC2C(=O)O)C1.O (stereo unspecified)
RAW-Dual [2]; [8]
  NF-kB SEAP reporter activity: 0.981

## CC1CNc2c(cccc2S(=O)(=O)NC(CCCNC(=N)N)C(=O)N2CCC(C)CC2C(=O)O)C1.O (stereo unspecified) (library stock concentration (final ~1000-fold dilution): 10 mM)
RAW-Dual [1]; agonist: LPS (TLR4) 0.1 ug/mL
  NF-kB SEAP reporter activity: 0.94
RAW-Dual [1]; [4]
  NF-kB SEAP reporter activity: 1.05
RAW-Dual [1]; [5]
  NF-kB SEAP reporter activity: 0.969
RAW-Dual [1]; [6]
  NF-kB SEAP reporter activity: 0.87

## O=C(OC1OC2COC(=O)c3cc(O)c(O)c(O)c3-c3c(cc(O)c(O)c3O)C(=O)OC(C2O)C1O)c1cc(O)c(O)c(O)c1 (stereo unspecified) (library stock concentration (final ~1000-fold dilution): 10 mM)
RAW-Dual [1]; agonist: LPS (TLR4) 0.1 ug/mL
  NF-kB SEAP reporter activity: 1.34
RAW-Dual [1]; [4]
  NF-kB SEAP reporter activity: 0.874
RAW-Dual [1]; [5]
  NF-kB SEAP reporter activity: 0.809
RAW-Dual [1]; [6]
  NF-kB SEAP reporter activity: 0.393

## O=C(OC1OC2COC(=O)c3cc(O)c(O)c(O)c3-c3c(cc(O)c(O)c3O)C(=O)OC(C2O)C1O)c1cc(O)c(O)c(O)c1 (stereo unspecified)
RAW-Dual [2]; [7]
  NF-kB SEAP reporter activity: 0.783
RAW-Dual [2]; [8]
  NF-kB SEAP reporter activity: 1.08
